# Experimental data published in PubChem BioAssay (NCI).
# The panel holds about 79,000 compounds, 15% with a hit somewhere; the sample as a whole holds those more often. A number with no mark means an inactive call. Activity calls are given as the source filed them. No stated cut-off is given here; in the data, active means growth inhibition above about 70%; inactive means the rest.
# What was measured:
# [1] = NCI Yeast Anticancer Drug Screen. Data for the rad50 strain (AID 155);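 further: 0% = growth of vehicle-only cultures of the same strain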; details: S. cerevisiae rad50 strain growth inhibition, hits give high values; at 50.0 µM unless noted
# Method in brief: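 A DNA repair-deficient yeast mutant serves as the test organism; compound-induced growth inhibition is calculated against vehicle-treated cells.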
# [2] = NCI Yeast Anticancer Drug Screen. Data for the mec2-1 strain (AID 157); details: S. cerevisiae mec2-1 strain, hits give high values; at 50.0 µM unless noted
# Method in brief: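 Vehicle-treated cultures served as reference for growth inhibition of compound-exposed mec2-1 yeast.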
# [3] = NCI Yeast Anticancer Drug Screen. Data for the sgs1 mgt1 strain (AID 161);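 further: 0% = growth of cultures given vehicle only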; details: S. cerevisiae sgs1 mgt1 strain, hits give high values; at 50.0 µM unless noted
# Method in brief: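 Test agents were incubated with a DNA-repair-mutant yeast strain. Growth was then read and compared against vehicle-treated controls.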
# [4] = NCI Yeast Anticancer Drug Screen. Data for the cln2 rad14 strain (AID 165);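 further: 0% = growth equal to vehicle treated cultures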; details: S. cerevisiae cln2 rad14 strain, hits give high values; at 50.0 µM unless noted
# Method in brief: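 Each compound was tested on cln2 rad14 yeast. Inhibition of growth was calculated against vehicle-exposed controls.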
# [5] = NCI Yeast Anticancer Drug Screen. Data for the bub3 strain (AID 167); details: S. cerevisiae bub3 mutant strain, hits give high values; at 50.0 µM unless noted
# Method in brief: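 Inhibition values come from growth of compound-treated mutant yeast normalised to vehicle-treated controls.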
# [6] = NCI Yeast Anticancer Drug Screen. Data for the mlh1 rad18 strain (AID 175); details: S. cerevisiae mlh1 rad18 strain growth inhibition, hits give high values; at 50.0 µM unless noted
# Method in brief: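 Vehicle-treated cultures served as the reference for growth inhibition in a yeast strain carrying DNA damage repair alterations exposed to each compound.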
SMILES,growth inhibition [1],growth inhibition [2],growth inhibition [3],growth inhibition [4],growth inhibition [5],growth inhibition [6]
Cc1ccc(N2C(=O)CC(N3CCCCC3)C2=O)cc1 (centres undefined),29.1%,37.7%,68.2%,13.2%,-2.05%,80.2% (active)
CC(C(C#N)C(N)=O)C(C#N)C(N)=O (centres undefined),10.2%,12.4%,5.5%,-4.4%,-23.9%,14.7%
CN(C)CCC(=O)C(=Cc1ccc(Cl)c(Cl)c1)C(=O)CCN(C)C,93.2% (active),97.7% (active),95% (active),79.8% (active),97.8% (active),98% (active)
COC(=O)/C=C(\C(=O)OC)N1CCCCC1,1.55%,-3.8%,-6.55%,-29.9%,2.3%,-23.1%
Cc1ncc(CO)c(/C=N\OCc2cccc(Cl)c2)c1O,31.1%,16.3%,-1.5%,-1.95%,17.1%,9.2%
O=C1/C(=C/c2ccc(O)cc2)CCc2ccccc21,-21.6%,-6.35%,-2.1%,2.75%,11.9%,-34.2%
CC1(CO)COC(C)(C)OC1,16.1%,5.85%,7.1%,29.2%,2.75%,13.6%
O=C(Nc1ccccc1)Nc1ccc([N+](=O)[O-])cc1[N+](=O)[O-],25.5%,5.95%,26.9%,19.7%,11.9%,20.6%
O=C(COc1cc(Cl)c(Cl)cc1Cl)Nc1ccc(Cl)cc1,14.7%,19.9%,18%,17.2%,17.1%,11.2%
Cc1cc(C(=O)C(C#N)=Nc2ccc(N(C)C)cc2)c(CN2C(=O)c3ccccc3C2=O)c(=O)n1C,22.9%,-12.1%,19.3%,-28.1%,-6.15%,5.95%
c1ccc2nn(C3CCCO3)nc2c1 (centres undefined),0.75%,-16.5%,-21.9%,-29.4%,3.15%,-43.5%
C[N+]1(CCN[N+]2(C)CCCCC2)CCc2ccccc2C1 (centres undefined),-5.55%,-14.7%,-44.5%,-20.3%,-39.3%,-3.25%
C/C(=C\CNc1nc(Cl)nc2nc[nH]c12)CO,-12.3%,-5.6%,-32.6%,3.6%,-0.4%,-8.4%
O=c1[nH]cnc2nc(N3CCOCC3)sc12,-15.7%,-4.6%,-1.7%,-5.8%,-6.5%,-4.65%
NC(=O)c1cncn1C1OCC(O)C(O)C1O (centres undefined),10.2%,6.4%,3.85%,-6.8%,3.1%,-20.2%
CN(CCNC(=O)C1CCCCC1C(=O)O)c1ccccc1 (centres undefined),5%,22.3%,1%,0.15%,13.6%,-10.2%
COc1cc(OC)c(C2SCC(=O)N2c2nnc(C(F)(F)F)s2)cc1OC (centres undefined),9.9%,13.8%,5.15%,3.75%,25.9%,6.8%
O=C1c2c(Br)sc(Br)c2C(NC(=O)C(F)(F)F)C1O (centres undefined),10.3%,18.3%,-12.3%,-11%,3.95%,-27.4%
Cc1ccc2c(N=Nc3ccc(C(=N)N)cc3)ccc(O)c2n1,99.3% (active),99.4% (active),99.5% (active),98.2% (active),99.2% (active),99.2% (active)
